The values that follow come from PubChem BioAssay (Tox21).

“And” between values parts separate entries of the source, which are not always exact repeats. Identical values can stand only once. Records with an inconclusive call do not appear. Entries that show only a call come without a potency. The source made the active and inactive calls. The call rests on the fitted dose curve; in most records, active means well fitted cell-killing curve with a large enough effect in the repeat runs; inconclusive means weak or mixed curves, or effect the other way; inactive means no such curve, though single readings can be large or run the other way.
Potency means the concentration at half of the fitted maximal effect.

The nature of the assay: qHTS assay for identifying genotoxic compounds that show differential cytotoxicity against isogenic chicken DT40 cell lines with known DNA damage response pathways - wild type cell line (AID 743012). Further: nearly all actives have a fitted effect of over 60% in size. The conditions noted are these: DT40 wild type chicken cells viability, CellTiter-Glo, 40 h; series mostly up to 68.4 µM. From the text: U.S. Tox21 Program National Center for Advancing Translational Sciences [NCATS] NIH Chemical Genomics Center [NCGC] U.S. Environmental Protection Agency [EPA] National Institutes of Environmental Health Sciences [NIEHS] National Toxicology Program [NTP] U.S. Food and Drug Administration [FDA] Tox21 Assay Overview: DNA repair pathways play a critical role in cellular homeostasis by repairing DNA damage induced by endogenous processes and xenobiotics. Isogenic chicken DT40 cell lines deficient in different DNA repair pathways can be used to identify genotoxic compounds and aid in characterizing the nature of the DNA damage induced. Two DNA repair-deficient cell lines with disrupted genes, Rad54/Ku70 or Rev3, were used to screen the Tox21 10K compound library. Possible genotoxicity was based on the presence of a significant increase in cytotoxicity in one or more of the DNA repair-deficient cell lines compared to that observed in the parental DNA repair-proficient cell line. CellTiter Glo viability assay (Promega, Madison, WI) was used to measure cell viability in these cells after compound treatment. This assay includes the data from the wild type cell line.
Tox21 Assay Protocol Summary: 300 DT40 wild type cells in 5 uL/well were dispensed into white, solid-bottom 1536-well plates using a Multidrop Combi (ThermoFisher Scientific, Waltham, MA) dispenser. After the assay plates were incubated at 37 C/5% CO2 for approximately 0.5 hour, 23 nL of compounds dissolved in DMSO, positive controls or DMSO only was transferred into the assay plate by a pintool work station (Kalypsys, San Diego, CA). The assay plates were incubated at 37 C/5% CO2 for 40 hours. After 5 uL per well of CellTiter-Glo reagent was added into each well of the assay plates, the plates were incubated for 30 min at room temperature and the luminescence intensity of the plates was measured using a ViewLux (PerkinElmer, Shelton, CT) plate reader.
A general note: qHTS replaces the single test concentration by a dilution series.
As for `O=[N+]([O-])c1ccc(O)cc1C(F)(F)F`, the Potency was 27.3 µM (active).
In the case of `CCCCCCCC/C=C\CCCCCCCCN`, the Potency result is “inactive”.
With `CN1CCN2c3ccccc3Cc3ccccc3C2C1` (stereo not given) the figure was 13.3 µM (active); with `CN(C)Cc1cc(C(C)(C)C)c(O)c(C(C)(C)C)c1`, 17.2 µM (active).
With `CC(=O)[C@H]1CC[C@H]2[C@@H]3CCC4=CC(=O)CC[C@]4(C)[C@H]3CC[C@]12C` the figure was 6.68 µM (active) and 13.6 µM (active) and 7.7 µM (active).
Regarding `OC12N=C(c3ccccc3)SC1Cc1cc(Cl)ccc12` (stereo not given), the Potency was 68.6 µM (active).
For `COc1cc(C)ccc1O`, the Potency entry was “inactive”.
For `O=C1CCc2cc(OCCCCc3nnnn3C3CCCCC3)ccc2N1`, the Potency entry is “inactive”.
With `COc1ccc2cc1Oc1ccc(cc1)C[C@H]1c3c(cc4c(c3Oc3cc5c(cc3OC)CCN(C)[C@@H]5C2)OCO4)CCN1C` the figure was 7.5 µM (active); with `C#C[C@]1(OC(C)=O)CC[C@H]2[C@@H]3CCC4=C[C@@H](OC(C)=O)CC[C@@H]4[C@H]3CC[C@@]21C`, 3.76 µM (active) and 6.68 µM (active); with `OC[C@H]1O[C@H](O[C@H]2O[C@H](CO)[C@@H](O)[C@H](O)[C@H]2O)[C@H](O)[C@@H](O)[C@@H]1O`, “inactive”.
With `O=C(O)c1ccc2cc(C(=O)O)ccc2c1`, the Potency result was “inactive”.
With `O=c1[nH]c(=O)n([C@H]2C[C@H](O)[C@@H](CO)O2)cc1F` the figure was 0.0053 µM (active).
With `Nc1nc2c(ncn2COCCO)c(=O)[nH]1` the figure was 2.54 µM (active).
Consider `Cc1cc(C(C#N)c2ccc(Cl)cc2)c(Cl)cc1NC(=O)c1cc(I)cc(I)c1O` (stereo not given), for which the Potency was 26.6 µM (active).
With `CC(CO)Oc1ccccc1` (stereo not given) the entry was “inactive”; with `C=C(C)c1cccc(C(=C)C)c1`, “inactive”.
Turning to `CCC(C)[O-].CCC(C)[O-].CCOC(=O)/C=C(/C)[O-].[Al+3]`, the Potency entry was “inactive”.
With `Cc1ccc(C)cc1` the entry was “inactive”.
With `CC(C)CCOC(=O)/C=C/c1ccccc1` the entry was “inactive”; with `O[C@@H]([C@H](O)[C@H](O)CBr)[C@H](O)CBr`, “inactive”.
As for `O=C(O)c1cc(N=Nc2ccc([N+](=O)[O-])cc2)ccc1O`, the Potency entry was “inactive”.
With `COC1=C(OC)C(=O)C(CCCCCCCCCCO)=C(C)C1=O` the figure was 8.41 µM (active).
With `CC(=O)c1ccc(C(C)=O)cc1` the entry was “inactive”; with `C=CCn1c(=O)n(CC=C)c(=O)n(CC=C)c1=O`, “inactive”.
For the compound `Cc1cccc2cccnc12`, the Potency entry is “inactive”.
With `CCCCCCOC(=O)C(C)CC` (stereo not given) the entry was “inactive”; with `CCCCCCCCCCCCOCCOCCOCCOCCOCCOCCOCCOCCOCCO`, 2.98 µM (active).
In the case of `O=C(O)[C@H](O)[C@@H](O)[C@H](O[C@@H]1O[C@H](CO)[C@H](O)[C@H](O)[C@H]1O)[C@H](O)CO`, the Potency result is “inactive”.
With `CCOC(=O)Cn1cccc1-c1nc(-c2ccc(OC)cc2)c(-c2ccc(OC)cc2)s1` the entry was “inactive”; with `O=C(c1ccc(O)c(O)c1)c1ccc(O)cc1O`, 43.2 µM (active); with `OCCN1CCN(CCCN2c3ccccc3Sc3ccc(C(F)(F)F)cc32)CC1`, 3.76 µM (active).
With `COc1c(C)c2c(c(O)c1C/C=C(\C)CCC(=O)OCCN1CCOCC1)C(=O)OC2` the figure was 0.531 µM (active); with `C[Si](Cl)(c1ccccc1)c1ccccc1`, “inactive”.
Take `COC(C)=O`: the Potency result is “inactive”.
Turning to `Nc1ccc(NCCO)c([N+](=O)[O-])c1`, the Potency entry is “inactive”.
With `CC1(C)CC(O)CC(C)(C)N1` the entry was “inactive”; with `COc1ccc(NC(=O)CC(C)=O)cc1`, “inactive”.
As for `C=CC(=O)Nc1cc2c(Nc3ccc(F)c(Cl)c3)ncnc2cc1OCCCN1CCOCC1`, the Potency was 5.31 µM (active).
For the compound `CC(C)Cn1cnc2c(N)nc3ccccc3c21`, the Potency entry is “inactive”.
